This is an account of results in PubChem BioAssay AID743279 (National Center for Advancing Translational Sciences (NCATS), 2014).

Hit rate of the full screen: of about 360,000 compounds, about 17,000 (4.7%) were called active. Inconclusive results (about 5%) are left out. This excerpt belongs to a sample that is enriched for actives. A number with no mark means an inactive call. No stated cut-off is given here; in the data, active means activity change below about -50%; inconclusive means mostly about -30% to -49%; inactive means weaker than that.
On the % scale 0 is the no-effect control and ±100 the full control effect.

This experiment is described as follows: qHTS for Inhibitors of Inflammasome Signaling: IL-1-beta AlphaLISA Primary Screen. The following applies: THP-1 LPS/ATP IL-1B secretion, 16 h; at 57.5 µM, active compounds read low. Summed up: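 Secreted IL-1B measured by AlphaLISA bead assay after 16 h compound exposure of THP-1 cells; compounds (final up to 57.5 uM) added 1 h before LPS (250 ng/mL) and ATP (1.25 mM) stimulation; lower signal means less secretion.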
As for `COC1=NC2=NCCN2C(OC)=N1`, the activity change was 0.792%.

As to `CCC(C)c1ccccc1NC(=O)CN(C)CC(=O)Nc1ccccc1SC` (centres undefined), the activity change was -1.52%. The result for `O=S(=O)(Nc1ccc2ccccc2c1)N1CCCCC1` reads -5.44%; that for `C=CCn1c(COc2ccc(F)cc2)nnc1SCC(=O)Nc1cccc(S(N)(=O)=O)c1`, -56.5% (active).

As for `CCc1cc(=O)oc2cc(OCC(=O)N3CCCc4ccccc43)ccc12`, the activity change is -60.9% (active). The result for `O=C(O)c1ccc2c(c1)C(=O)N(c1ccc(/C=C/C(=O)c3ccccc3)cc1)C2=O` reads -154% (active); that for `O=C(NN=Cc1ccc2c(c1)CCC2)c1ccccc1O`, -24.6%; that for `COc1ccc(OC)c(C(=O)c2ccc(C(=O)N3CCN(Cc4csc(C)n4)CC3)cc2)c1`, 27.4%. In the case of `COC(=O)[C@]12CCCCC=C1N(Cc1ccco1)C(=O)[C@H](CC(=O)NCCCCc1ccccc1)C2` it was 4%. For `COc1ccccc1-c1sc2ccccc2c1-c1ccc(Br)nc1`, the activity change is 26.6%.

As to `COc1ccc(C(=O)Nc2ccc(F)cc2F)cc1`, the activity change was -11.8%.

As for `COc1ccc(NC(=O)C[C@H]2C(=O)N(CCc3ccccc3)C[C@@H]2C)cc1`, the activity change was -9.78%.

Turning to `CCOCCCNC(=S)Nc1ccc2nc(N3CCN(CC)CC3)cc(C)c2c1`, the activity change is 46.7%. The result for `Fc1ccc(-c2ccc(NCCN3CCOCC3)nn2)cc1` reads -8.39%; that for `CC(=O)Nc1ccc(CN2CCC(Oc3ccc(C(=O)N4CCCC4)cc3)CC2)cc1`, 20.8%. Regarding `CC1CC(=O)N(CC(=O)Nc2cccc(Cl)c2)c2ccccc2S1(=O)=O` (centres undefined), the activity change is -6.86%. In the case of `CC(C)(COC(=O)Nc1ccccc1)COC(=O)Nc1ccccc1` it was -50.5% (active); in that of `O=C(CNc1ccccc1N1CCCC1=O)Nc1cc(Cl)ccc1-n1cncn1`, -19.4%; in that of `COc1ccc(NC(=O)c2cc(-c3ccc(C)o3)nc3ccccc23)cc1`, -5.74%. In the case of `C[C@H](CO)N1C[C@H](C)[C@@H](CN(C)Cc2ccc3c(c2)OCO3)OCc2cnnn2CCCC1=O` it was 19.4%; in that of `CC(=O)OCC(COC(C)=O)OC(C)=O`, 12.6%; in that of `C[C@H]1CN([C@@H](C)CO)C(=O)CCCn2cc(nn2)CO[C@@H]1CN(C)S(=O)(=O)c1ccc(-c2ccccc2)cc1`, 0%. In the case of `CCN(CC)C(=O)c1sc2nc(-c3ccccc3)ccc2c1N` it was -57.4% (active); in that of `CCOC(=O)N1CCC(N2Cc3cccc(C(=O)Nc4ccc(S(=O)(=O)N(CC)CC)cc4)c3C2=O)CC1`, 63.8%. `CC(C)[C@@H](C(=O)OCC(=O)c1ccc2c(c1)NC(=O)CO2)N1C(=O)c2ccccc2C1=O`: the activity change is 25.8%. The result for `CCOC(=O)C(=Cc1ccccc1)C(=O)c1ccccc1` reads -98.2% (active). The result for `Cc1cc(N2CCN(c3ccc(F)cc3)CC2)n2ncnc2n1` reads -4.74%; that for `O=C(O)CSc1nccc2ccccc12`, -61.2% (active). The result for `Cc1cccc(NC(=S)NC23CN4CN(CN(C4)C2)C3)c1` reads -14.8%. As for `O=C(Nc1cccc(C(=O)O)c1)/C(=C\c1ccccc1)NC(=O)c1ccc(Br)o1`, the activity change is -24.2%. The result for `COc1c(F)c(F)c(-c2csc(N)n2)c(F)c1F` reads -14.1%. Take `COc1ccc(OC)c(/C=C/C(=O)OCC(=O)Nc2ccc3c(c2)OCCO3)c1`: the activity change was 37.8%. The result for `CCOC(=O)N1CCN(C(=O)CNC(=O)Cc2ccc(Cl)cc2)CC1` reads -0.466%; that for `CC(=O)N1Cc2cc(C(=O)NCc3cccc(F)c3)nc(-c3cccc(C4=CCCC4)c3)c2[C@H]1CCO`, -67.2% (active); that for `CCCNC(=O)C1(C)CCCN(C(=O)c2cccc(OC(C)=O)c2C)C1` (centres undefined), 1.04%. In the case of `CN(CC(=O)NCC(c1ccccc1)N1CCCC1)S(=O)(=O)c1ccc(Cl)cc1` (centres undefined) it was -22.9%. The result for `CCOC(=O)Cc1csc(SCC(=O)Nc2ccc(C)cc2F)n1` reads 21%; that for `O=C(NC1CCCCC1)c1ccc(CNc2c(N3CCOCC3)c(=O)c2=O)cc1`, -13.2%; that for `CC1Sc2ccc(S(=O)(=O)CCC(=O)NCc3ccccc3Cl)cc2NC1=O` (centres undefined), 18.9%. As for `CN(NC(=O)c1ccccc1F)c1nc(C(F)(F)F)nc2ccccc12`, the activity change is 94.2%.

As to `O=C(CSc1c2c(nc3ccc(Cl)cc13)CCCC2)NCc1ccco1`, the activity change was -92.7% (active). For `O=C(OCC(=O)N1CCCCCC1)c1cccc(Cl)c1Cl`, the activity change is 9.58%.

For `O=C(CSc1n[nH]c(=O)n1-c1ccccc1)Nc1ccccc1C(F)(F)F`, the activity change is 14.4%.

`COc1ccc(C(=O)O/N=C(\N)Cc2ccc(Cl)cc2Cl)cc1OC`: the activity change was -58.9% (active). In the case of `CCCCNC(=O)N1CCCC(N(C)CCc2ccc(OC)c(OC)c2)C1` (centres undefined) it was 1.87%.

For `Nc1ncnc2c1ncn2[C@@H]1O[C@H](C(=O)NS(=O)(=O)c2c(Cl)nc3sccn23)[C@@H](O)[C@H]1O`, the activity change was -13.5%. Consider `C[C@@H]1CN([C@H](C)CO)C(=O)c2cc(-c3ccc(F)cc3)cnc2O[C@H]1CN(C)C(=O)c1ccc(F)cc1`, for which the activity change was -10.1%. In the case of `O=C(COC(=O)CCc1c[nH]c2ccccc12)Nc1cccc(Cl)c1` it was 8.98%. In the case of `c1ccc(CN2CCC(N=C3NN=C(c4ccc5c(c4)OCCO5)CS3)CC2)cc1`, the activity change is -81.5% (active).

`CCn1c(SCC(=O)NCC2CCCO2)nc2ccccc21` (centres undefined): the activity change is 31.3%.

As to `COC(=O)[C@@]1(Cc2ccc(F)cc2)[C@H]2c3cc(C(=O)N4CCCC4)n(C[C@H](O)CO)c3C[C@H]2CN1C(=O)c1ccccc1`, the activity change is -0.432%. In the case of `Cc1c(Cl)cccc1NC(=S)NCC(O)c1ccccc1` (centres undefined) it was -6.92%; in that of `COc1ccc(-c2cc(C(F)(F)F)nc(SCCC(=O)NCc3ccco3)n2)cc1`, -20.3%. In the case of `CCOC(=O)/C=C/C(=O)OCC(=O)NC(c1ccccc1)c1ccccc1` it was -96.9% (active). Turning to `O=C(O)CSc1nccn1-c1cccc(Cl)c1`, the activity change was 14.2%. In the case of `CCOC(=O)c1ccc(NC(=O)c2nc[nH]c2C(=O)NCc2ccccc2)cc1` it was 7.09%. For the molecule `O=C(CCNS(=O)(=O)c1ccc(Br)cc1)NCC1CCCO1` (centres undefined), the activity change is -2.41%. In the case of `CS(=O)(=O)Nc1cccc(-c2cn3ccccc3n2)c1`, the activity change is -14%. As for `CCN1CCN(C(=O)CN(C)S(=O)(=O)c2ccc(OC)cc2)CC1`, the activity change is -5.95%.
